PubChem BioAssay AID1159580 (chemical genetic matrix, 2015)
Several values for one entry are separate records, joined by “and”; a condition that tells them apart may be missing. Equal entries are not always repeated. About 2,000 (36%) of roughly 5,500 compounds were called active. Inconclusive results (about 18%) are left out. Rule as the data show it: active = normalized growth mostly below about 0.91 (no sharp cut-off); inconclusive = no clear call, values can overlap the other calls; inactive = mostly above about 0.92. Some of the results follow. *1 amine or outer side, *2 acyl side, *3 side chain or, on linkers, in order; H or OH if unused. Where a SMILES comes first, the peptide text is derived from it. Bridges are numbered along the chain shown (N, C = ends). [ ]: non-standard residue; d: D form. The star is where a group is joined. ξ: configuration not given here. ΔAla(E,3-NHCONH2) = NC(=O)N/C=C(/N)C(=O)O; X2 = NC1=NCCC(C(N[*:1])C(=O)[*:2])N1; ξβ3hOrn = NCCCC(N)CC(=O)*; Dap = NC[CH](N)C(=O)O

Experiment: chemical genetic growth profiling, strain panel (AID 1159580);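 also: tested at 20 µM; growth read once vehicle control cultures reached saturation at 30 °C; 1 = growth at the plate median or of vehicle wells; lower values mean less growth of the strain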
Details: S. cerevisiae deletion strains, growth OD

Measured: normalized growth

NCCCC(N)CC(=O)NCC1NC(=O)C(CO)NC(=O)C(N)CNC(=O)C(C2CCN=C(N)N2)NC(=O)/C(=C\NC(N)=O)NC1=O (stereo not drawn) (H-[Dap]S[Dap](ξβ3hOrn)[ΔAla(E,3-NHCONH2)][X2]; lactam 1-C; configuration not given here)
inactive: locus YAL013W, strain DEP1, active compounds read low 0.999 | locus YAL021C, strain ccr4, active compounds read low 1.01 | locus YAL026C, strain drs2, active compounds read low 0.994 | locus YAL030W, strain snc1, active compounds read low 1.03 | locus YBL061C, strain skt5, active compounds read low 1.02 | locus YBR009C, strain hhf1, active compounds read low 0.975 | locus YBR021W, strain FUR4, active compounds read low 0.997 | locus YBR023C, strain chs3, active compounds read low 1.01 | locus YBR171W, strain sec66, active compounds read low 1.02 | locus YBR229C, strain ROT2, active compounds read low 1.01 | locus YBR231C, strain swc5, active compounds read low 1.05 | locus YBR279W, strain paf1, active compounds read low 1.01 | locus YCL011C, strain gbp2, active compounds read low 0.984 | locus YCL016C, strain dcc1, active compounds read low 0.989 | locus YCL029C, strain bik1, active compounds read low 1.03 | locus YCL069W, strain vba3, active compounds read low 1.01 | locus YCR088W, strain abp1, active compounds read low 1.02 | locus YDL005C, strain med2, active compounds read low 0.994 | locus YDL035C, strain GPR1, active compounds read low 1.01 | locus YDL040C, strain nat1, active compounds read low 1.01 | locus YDL074C, strain BRE1, active compounds read low 1.02 | locus YDL101C, strain DUN1, active compounds read low 1 | locus YDL185W, strain tfp1, active compounds read low 1.03 | locus YDL192W, strain arf1, active compounds read low 0.998 | locus YDR001C, strain nth1, active compounds read low 0.999 | locus YDR069C, strain doa4, active compounds read low 1.03 | locus YDR101C, strain arx1, active compounds read low 1.02 | locus YDR137W, strain rgp1, active compounds read low 0.991 | locus YDR159W, strain sac3, active compounds read low 0.975 | locus YDR162C, strain NBP2, active compounds read low 1.01 | locus YDR195W, strain ref2 1.05 | locus YDR297W, strain sur2, active compounds read low 1.03 | locus YDR318W, strain mcm21, active compounds read low 1.02 | locus YDR334W, strain swr1, active compounds read low 1 | locus YDR335W, strain msn5, active compounds read low 1.02 | locus YDR388W, active compounds read low 1.01 | locus YDR392W, strain spt3, active compounds read low 0.928 | locus YDR502C, strain sam2, active compounds read low 1.01 | locus YEL003W, strain gim4, active compounds read low 1.04 | locus YEL037C, strain rad23, active compounds read low 1.02 | locus YEL061C, strain CIN8 (second series), active compounds read low 1.02 | locus YEL061C, strain CIN8, active compounds read low 0.997 | locus YER015W, strain faa2, active compounds read low 1.01 | locus YER016W, strain bim1, active compounds read low 0.993 | locus YER110C, active compounds read low 1.02 | locus YER111C, strain swi4, active compounds read low 0.999 | locus YER155C, strain BEM2 (second series), active compounds read low 1 | locus YER155C, strain BEM2, active compounds read low 1 | locus YER167W, strain BCK2, active compounds read low 0.996 | locus YFR010W, strain ubp6, active compounds read low 1.05 | locus YGL078C, strain dbp3, active compounds read low 1.02 | locus YGL086W, strain mad1, active compounds read low 0.997 | locus YGL167C, strain pmr1, active compounds read low 1.02 | locus YGL173C, strain kem1, active compounds read low 1.04 | locus YGL227W, strain vid30, active compounds read low 1.01 | locus YGL240W, strain doc1, active compounds read low 1.06 | locus YGL248W, strain PDE1, active compounds read low 1.01 | locus YGL253W, strain hxk2, active compounds read low 0.984 | locus YGR078C, strain PAC10, active compounds read low 1.01 | locus YGR135W, strain pre9, active compounds read low 1.04 | locus YGR229C, strain SMI1, active compounds read low 1.02 | locus YGR252W, strain gcn5, active compounds read low 0.993 | locus YHR013C, strain ard1, active compounds read low 1.03 | locus YHR027C, strain rpn1, active compounds read low 1.01 | locus YHR030C, strain SLT2, active compounds read low 1 and 1.03 | locus YHR079C, strain IRE1 (second series), active compounds read low 1.02 | locus YHR079C, strain IRE1, active compounds read low 1.03 | locus YHR094C, strain hxt1, active compounds read low 1.01 | locus YHR129C, strain ARP1, active compounds read low 0.999 | locus YHR142W, strain chs7, active compounds read low 1.01 | locus YHR200W, strain rpn10, active compounds read low 1.02 | locus YIL066C, strain RNR3, active compounds read low 1.01 | locus YIL073C, strain SPO22, active compounds read low 1.08 | locus YIL125W, strain kgd1, active compounds read low 1.01 | locus YIR030C, strain dcg1, active compounds read low 1.01 | locus YJL092W, strain hpr5, active compounds read low 1.03 | locus YJL095W, strain BCK1 (second series), active compounds read low 1.03 | locus YJL095W, strain BCK1, active compounds read low 1.01 and 1.04 | locus YJL115W, strain asf1, active compounds read low 1.02 | locus YJL129C, strain trk1, active compounds read low 1.01 | locus YJL134W, strain LCB3, active compounds read low 1.01 | locus YJL154C, strain vps35, active compounds read low 1.01 | locus YJL164C, strain tpk1, active compounds read low 1 | locus YJL166W, strain qcr8, active compounds read low 1.04 | locus YJL168C, strain set2, active compounds read low 1.01 | locus YJL187C, strain SWE1 (second series), active compounds read low 1.01 | locus YJR043C, strain POL32, active compounds read low 1.01
